Data: the supplement of paper PMC10849652
About 8,800 targets were measured; listed, in parts, are those with a hit and a random draw of the rest. About 0.5% of all pairs of compound and target were hits. Values without a mark were called inactive.

Legend:
Assay in all cases: log2 fold change, soluble protein after heating vs DMSO (PISA); higher = thermal stabilisation; K562 lysate, 10 uM; active = over 0.2 and 3.5 SD of the protein, either way, in both replicates (recomputed)
alvocidib = compound: CN1CC[C@H](c2c(O)cc(O)c3c(=O)cc(-c4ccccc4Cl)oc23)[C@H](O)C1 [alvocidib]
Summary of the method: (§1)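 Quantification was by TMTpro 16plex LC-MS/MS with equalised channel sums, applied to the supernatant after 21,000xg for 90 min. Samples were crude K562 extract at 1 mg/mL protein in PBS pH 7.4 with 1 mM MgCl2, treated with 10 μM compound for 30 min, heated for 3 min across 48°C-58°C, pooled and brought to 0.5% NP-40 at 4°C. Values are log-two fold changes in thermal stability relative to solvent controls, from duplicates.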

Tubastatin A = compound: CN1CCc2c(c3ccccc3n2Cc2ccc(C(=O)NO)cc2)C1 [Tubastatin A]
Summary of the method: as §1

[1] = compound: CNC(=O)C1=CC=CC=C1NC2=NC(=NC=C2Cl)NC3=C(C=C(C=C3)N4CCOCC4)OC
Summary of the method: as §1

[2] = compound: CNc1nc(-c2ccc3c(N)n[nH]c3c2)cc(N2C[C@@H](C(=O)NC3CCCCC3)CC[C@H]2C)n1
Summary of the method: as §1

encorafenib = compound: COC(=O)N[C@@H](C)CNc1nccc(-c2cn(C(C)C)nc2-c2cc(Cl)cc(NS(C)(=O)=O)c2F)n1 [encorafenib]
Summary of the method: as §1

[3] = compound: COC(=O)[C@H](CCSC)NC(=O)C1=C(C=C(C=C1)NC[C@H](CS)N)C2=CC=CC=C2
Summary of the method: as §1

[4] = compound: COc1cc2nc(-c3cc(F)ccc3O)nc(N[C@@H]3CNC[C@H]3C(C)(C)O)c2cc1OC
Summary of the method: as §1

lapatinib = compound: CS(=O)(=O)CCNCc1ccc(-c2ccc3ncnc(Nc4ccc(OCc5cccc(F)c5)c(Cl)c4)c3c2)o1 [lapatinib]
Summary of the method: as §1

pictilisib = compound: CS(=O)(=O)N1CCN(Cc2cc3nc(-c4cccc5[nH]ncc45)nc(N4CCOCC4)c3s2)CC1 [pictilisib]
Summary of the method: as §1

crizotinib = compound: C[C@@H](Oc1cc(-c2cnn(C3CCNCC3)c2)cnc1N)c1c(Cl)ccc(F)c1Cl [crizotinib]
Summary of the method: as §1

[5] = compound: C[C@H](C1=CC=C(C=C1)C(=O)NC2=C3C=CNC3=NC=C2)N
Summary of the method: as §1

duvelisib = compound: C[C@H](Nc1ncnc2nc[nH]c12)c1cc2cccc(Cl)c2c(=O)n1-c1ccccc1 [duvelisib]
Summary of the method: as §1

gandotinib = compound: Cc1cc(Nc2cc(CN3CCOCC3)c3nc(C)c(Cc4ccc(Cl)cc4F)n3n2)n[nH]1 [gandotinib]
Summary of the method: as §1

tozasertib = compound: Cc1cc(Nc2cc(N3CCN(C)CC3)nc(Sc3ccc(NC(=O)C4CC4)cc3)n2)n[nH]1 [tozasertib]
Summary of the method: as §1

doramapimod = compound: Cc1ccc(-n2nc(C(C)(C)C)cc2NC(=O)Nc2ccc(OCCN3CCOCC3)c3ccccc23)cc1 [doramapimod]
Summary of the method: as §1

bafetinib = compound: Cc1ccc(NC(=O)c2ccc(CN3CC[C@H](N(C)C)C3)c(C(F)(F)F)c2)cc1Nc1nccc(-c2cncnc2)n1 [bafetinib]
Summary of the method: as §1

[6] = compound: Cc1cccc(CC(=O)N2CCc3c2ccc(-c2cn(C)c4ncnc(N)c24)c3F)n1
Summary of the method: as §1

defactinib = compound: CNC(=O)c1ccc(Nc2ncc(C(F)(F)F)c(NCc3nccnc3N(C)S(C)(=O)=O)n2)cc1 [defactinib]
Summary of the method: as §1

alisertib = compound: COc1cc(Nc2ncc3c(n2)-c2ccc(Cl)cc2C(c2c(F)cccc2OC)=NC3)ccc1C(=O)O [alisertib]
Summary of the method: as §1

gefitinib = compound: COc1cc2ncnc(Nc3ccc(F)c(Cl)c3)c2cc1OCCCN1CCOCC1 [gefitinib]
Summary of the method: as §1

UniProt P48552, sequence (P48552 whole entry, looked up): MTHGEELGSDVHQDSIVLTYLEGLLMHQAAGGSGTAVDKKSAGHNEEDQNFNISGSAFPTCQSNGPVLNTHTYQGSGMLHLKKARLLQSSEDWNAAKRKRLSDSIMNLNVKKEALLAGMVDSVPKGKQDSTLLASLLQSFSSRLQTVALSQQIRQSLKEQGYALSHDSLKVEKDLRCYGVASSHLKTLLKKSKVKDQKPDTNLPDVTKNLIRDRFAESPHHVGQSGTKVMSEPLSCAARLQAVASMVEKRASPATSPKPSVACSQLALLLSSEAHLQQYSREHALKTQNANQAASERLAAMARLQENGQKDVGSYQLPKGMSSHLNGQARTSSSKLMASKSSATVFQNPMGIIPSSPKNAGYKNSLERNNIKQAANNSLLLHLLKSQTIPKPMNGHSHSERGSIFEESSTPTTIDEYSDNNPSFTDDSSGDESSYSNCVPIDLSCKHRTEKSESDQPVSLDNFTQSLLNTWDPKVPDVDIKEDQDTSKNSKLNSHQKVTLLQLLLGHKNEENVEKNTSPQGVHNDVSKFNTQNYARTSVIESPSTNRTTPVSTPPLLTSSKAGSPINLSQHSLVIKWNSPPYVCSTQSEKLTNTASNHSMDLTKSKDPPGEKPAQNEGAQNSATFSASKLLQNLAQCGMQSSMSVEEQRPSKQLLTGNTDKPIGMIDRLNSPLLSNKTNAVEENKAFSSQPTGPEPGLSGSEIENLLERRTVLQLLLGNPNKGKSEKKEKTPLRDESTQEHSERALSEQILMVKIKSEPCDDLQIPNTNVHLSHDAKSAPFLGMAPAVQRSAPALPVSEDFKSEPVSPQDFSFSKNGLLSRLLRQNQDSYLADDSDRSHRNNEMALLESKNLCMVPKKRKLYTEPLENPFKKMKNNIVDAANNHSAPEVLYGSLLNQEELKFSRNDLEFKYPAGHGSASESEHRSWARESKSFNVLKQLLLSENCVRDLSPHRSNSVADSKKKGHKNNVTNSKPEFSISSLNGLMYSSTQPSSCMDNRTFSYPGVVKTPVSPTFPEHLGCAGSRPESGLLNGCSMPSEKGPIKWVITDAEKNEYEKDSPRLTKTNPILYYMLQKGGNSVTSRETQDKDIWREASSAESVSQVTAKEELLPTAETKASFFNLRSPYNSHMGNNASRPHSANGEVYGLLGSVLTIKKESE
UniProt Q9BWT3, sequence (Q9BWT3 whole entry, looked up): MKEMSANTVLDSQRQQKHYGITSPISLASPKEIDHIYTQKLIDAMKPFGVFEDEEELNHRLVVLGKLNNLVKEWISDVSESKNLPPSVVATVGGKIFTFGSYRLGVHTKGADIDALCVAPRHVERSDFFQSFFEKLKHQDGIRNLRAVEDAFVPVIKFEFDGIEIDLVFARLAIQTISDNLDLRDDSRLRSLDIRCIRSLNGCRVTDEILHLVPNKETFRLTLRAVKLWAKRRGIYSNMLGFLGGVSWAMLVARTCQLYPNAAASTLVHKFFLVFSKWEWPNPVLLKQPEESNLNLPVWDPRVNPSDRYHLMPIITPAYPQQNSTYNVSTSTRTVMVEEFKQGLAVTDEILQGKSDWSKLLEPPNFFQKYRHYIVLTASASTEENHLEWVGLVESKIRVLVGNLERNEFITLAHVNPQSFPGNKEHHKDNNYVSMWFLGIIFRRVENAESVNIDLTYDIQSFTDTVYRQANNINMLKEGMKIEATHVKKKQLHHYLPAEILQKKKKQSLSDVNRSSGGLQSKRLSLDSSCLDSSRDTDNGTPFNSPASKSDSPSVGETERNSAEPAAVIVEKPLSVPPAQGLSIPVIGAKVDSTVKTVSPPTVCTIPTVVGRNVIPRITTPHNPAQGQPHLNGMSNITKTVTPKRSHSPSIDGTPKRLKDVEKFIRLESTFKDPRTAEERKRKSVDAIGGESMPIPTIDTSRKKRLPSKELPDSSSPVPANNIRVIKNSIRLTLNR
UniProt P53370, sequence (P53370 whole entry, looked up): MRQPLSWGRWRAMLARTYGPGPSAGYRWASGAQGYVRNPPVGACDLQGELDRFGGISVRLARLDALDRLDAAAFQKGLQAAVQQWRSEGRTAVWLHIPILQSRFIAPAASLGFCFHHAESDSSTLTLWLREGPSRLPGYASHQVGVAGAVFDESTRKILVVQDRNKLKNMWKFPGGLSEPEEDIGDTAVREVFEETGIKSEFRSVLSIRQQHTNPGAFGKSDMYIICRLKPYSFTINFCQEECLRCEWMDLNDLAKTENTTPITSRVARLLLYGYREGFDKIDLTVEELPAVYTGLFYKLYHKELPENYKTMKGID
UniProt O60829, sequence (O60829 whole entry, looked up): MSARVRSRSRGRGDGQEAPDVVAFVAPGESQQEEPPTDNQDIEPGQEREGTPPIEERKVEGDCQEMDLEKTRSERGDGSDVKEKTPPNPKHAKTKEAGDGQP
UniProt Q9UBD5, sequence (Q9UBD5 whole entry, looked up): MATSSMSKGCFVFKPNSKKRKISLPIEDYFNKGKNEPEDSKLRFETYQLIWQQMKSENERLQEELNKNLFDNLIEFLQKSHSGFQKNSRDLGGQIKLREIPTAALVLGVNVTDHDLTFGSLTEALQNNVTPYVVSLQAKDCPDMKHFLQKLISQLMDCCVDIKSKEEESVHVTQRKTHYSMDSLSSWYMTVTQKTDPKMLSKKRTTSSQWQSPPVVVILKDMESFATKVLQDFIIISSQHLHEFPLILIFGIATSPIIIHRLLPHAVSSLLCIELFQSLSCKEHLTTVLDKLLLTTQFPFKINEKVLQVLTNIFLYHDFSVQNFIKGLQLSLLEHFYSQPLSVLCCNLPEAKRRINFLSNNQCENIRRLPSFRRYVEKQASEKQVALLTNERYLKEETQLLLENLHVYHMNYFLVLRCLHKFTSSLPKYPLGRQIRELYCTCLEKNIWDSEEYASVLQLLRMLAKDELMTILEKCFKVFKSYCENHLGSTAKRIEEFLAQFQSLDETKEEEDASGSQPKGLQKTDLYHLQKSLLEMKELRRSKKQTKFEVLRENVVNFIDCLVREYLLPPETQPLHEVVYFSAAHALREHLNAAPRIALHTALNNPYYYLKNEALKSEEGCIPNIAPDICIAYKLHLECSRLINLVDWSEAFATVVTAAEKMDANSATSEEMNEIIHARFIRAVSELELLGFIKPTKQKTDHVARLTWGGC

**Q.** Which results are given for PAGE4 (UniProt O60829)?
**A.** log2 fold change (alvocidib): 0.086; log2 fold change (Tubastatin A): 0.027; log2 fold change [1]: -0.072; log2 fold change [2]: -0.038; log2 fold change (encorafenib): -0.005; log2 fold change [3]: -0.086; log2 fold change [4]: 0.057; log2 fold change (lapatinib): -0.012; log2 fold change (pictilisib): -0.05; log2 fold change (crizotinib): -0.028; log2 fold change [5]: 0.344 (active); log2 fold change (duvelisib): 0.091; log2 fold change (gandotinib): -0.102; log2 fold change (tozasertib): -0.023; log2 fold change (doramapimod): 0.11; log2 fold change (bafetinib): -0.004; log2 fold change [6]: -0.134

**Q.** Which log2 fold change (alvocidib) does the source give for PAPOLG (UniProt Q9BWT3) here?
**A.** Its log2 fold change is -0.008.

**Q.** And the log2 fold change (Tubastatin A)?
**A.** Its log2 fold change is 0.16.

**Q.** What about the log2 fold change [1] of the same target?
**A.** Its log2 fold change is 0.003.

**Q.** And the log2 fold change (defactinib)?
**A.** Its log2 fold change is -0.025.

**Q.** What about the log2 fold change [2] of the same target?
**A.** The log2 fold change was 0.085.

**Q.** What about the log2 fold change (encorafenib) of the same target?
**A.** Its log2 fold change is 0.063.

**Q.** And the log2 fold change [3]?
**A.** Its log2 fold change is 0.098.

**Q.** What about the log2 fold change (alisertib) of the same target?
**A.** Its log2 fold change is -0.035.

**Q.** What about the log2 fold change (gefitinib) of the same target?
**A.** The log2 fold change was 0.062.

**Q.** And the log2 fold change (crizotinib)?
**A.** The log2 fold change was -0.139.

**Q.** What about the log2 fold change [5] of the same target?
**A.** Its log2 fold change is -0.026.

**Q.** What about the log2 fold change (duvelisib) of the same target?
**A.** Its log2 fold change is 0.02.

**Q.** And the log2 fold change (gandotinib)?
**A.** The log2 fold change was -0.002.

**Q.** And the log2 fold change (tozasertib)?
**A.** The log2 fold change was -0.027.

**Q.** What about the log2 fold change (doramapimod) of the same target?
**A.** The log2 fold change was 0.017.

**Q.** And the log2 fold change [6]?
**A.** Its log2 fold change is 0.067.

**Q.** What does the source list for NRIP1 (UniProt P48552)?
**A.** log2 fold change (alvocidib): -0.145; log2 fold change (Tubastatin A): 0.001; log2 fold change [1]: -0.096; log2 fold change [2]: 0.291; log2 fold change (alisertib): -0.21; log2 fold change [4]: 0.04; log2 fold change (gefitinib): -0.011; log2 fold change (lapatinib): -0.052; log2 fold change (pictilisib): -0.007; log2 fold change (crizotinib): -0.155; log2 fold change [5]: -0.396; log2 fold change (duvelisib): -0.014; log2 fold change (gandotinib): 0.407; log2 fold change (doramapimod): 0.048; log2 fold change (bafetinib): -0.07; log2 fold change [6]: 0.26

**Q.** How did the log2 fold change (alvocidib) turn out when ORC3 (UniProt Q9UBD5) was run?
**A.** Its log2 fold change is 0.16.

**Q.** What about the log2 fold change (alisertib) of the same target?
**A.** The log2 fold change was -0.035.

**Q.** And the log2 fold change [4]?
**A.** The log2 fold change was 0.

**Q.** And the log2 fold change (gefitinib)?
**A.** The log2 fold change was 0.105.

**Q.** And the log2 fold change (lapatinib)?
**A.** Its log2 fold change is 0.213.

**Q.** And the log2 fold change [5]?
**A.** Its log2 fold change is 0.129.

**Q.** What about the log2 fold change (gandotinib) of the same target?
**A.** The log2 fold change was -0.311.

**Q.** And the log2 fold change [6]?
**A.** Its log2 fold change is 0.082.

**Q.** How did the log2 fold change (Tubastatin A) turn out when NUDT6 (UniProt P53370) was run?
**A.** The log2 fold change was 0.042.

**Q.** What about the log2 fold change [1] of the same target?
**A.** Its log2 fold change is 0.154.

**Q.** And the log2 fold change (defactinib)?
**A.** The log2 fold change was -0.002.

**Q.** What about the log2 fold change [2] of the same target?
**A.** Its log2 fold change is -0.024.

**Q.** And the log2 fold change (encorafenib)?
**A.** The log2 fold change was -0.021.

**Q.** What about the log2 fold change [3] of the same target?
**A.** The log2 fold change was -0.015.

**Q.** And the log2 fold change (crizotinib)?
**A.** Its log2 fold change is 0.051.

**Q.** And the log2 fold change (duvelisib)?
**A.** The log2 fold change was -0.034.

**Q.** And the log2 fold change (tozasertib)?
**A.** Its log2 fold change is 0.132.

**Q.** And the log2 fold change (doramapimod)?
**A.** The log2 fold change was -0.073.

**Q.** For MTHFD1 (UniProt V9GZ32), which log2 fold change (alisertib) is on record?
**A.** Its log2 fold change is 0.108.

**Q.** And the log2 fold change [4]?
**A.** Its log2 fold change is 0.

**Q.** What about the log2 fold change (gefitinib) of the same target?
**A.** Its log2 fold change is -0.073.

**Q.** And the log2 fold change (lapatinib)?
**A.** Its log2 fold change is -0.067.
